We go through 9 compounds from PMC5540273 (PLoS ONE, 2017).

The structures appear in SMILES notation.

Among the test systems are PAK1; PAK2; PAK3; PAK4; PAK6; PAK7; PDGFRA; PDGFRB; PDPK1; PFTAIRE2; PHKG1; PHKG2; PIK3C2B; PIK3C2G; PIK3CA; PIK3CB.
Holding throughout (details): concentration: 1 μM, replicates: in singlicate; n = 1
The test system of the next assay is T1, PCTK1.
T1 construct: gene CDK16

In another assay the test system is T2, PCTK2.
T2 construct: gene CDK17

The next assay relates to T3, PCTK3.
T3 construct: gene CDK18

The subject of another assay is T4, PFTK1.
T4 construct: gene CDK14
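Further: KINOMEscan kinase panel screen.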

With `Nc1n[nH]c2nnc(-c3ccccc3)cc12` [SB-517389], the “%Inh” value with PAK1 came out at 12%; with PAK2 it was 8%; in the assay with PAK3, 0%; in the assay on PAK4, 0%; with PAK6, 0%; in the assay with PAK7, 2%. The “%Inh” value with PCTK1 came to 7%; with PCTK2, 20%; in the assay on PCTK3 it was 15%; in the assay on PDGFRA, 0%; in the assay with PDGFRB it was 5%; with PDPK1, 0%. Besides, the “%Inh” value in the assay on PFTAIRE2 is 17%; in the assay with PFTK1 it was 24%; with PHKG1 it was 0%; with PHKG2, 1%; in the assay on PIK3C2B it was 0%; in the assay with PIK3C2G, 0%. Moreover, the “%Inh” value with PIK3CA and with PIK3CB was 0% in each case.

Consider `Cc1cc(N2CCC(NS(=O)(=O)c3ccc(F)cc3)CC2)nc(Nc2cccc(C#N)c2)n1.O=C(O)C(F)(F)F` [GSK1653537], for which the “%Inh” value turned out to be 0% in the assay with PAK1; 19% in the assay with PAK2; 6% in the assay with PAK3; 0% in the assay with PAK4; 0% in the assay with PAK6; 0% with PAK7. The “%Inh” value in the assay on PCTK1 turned out to be 0%; in the assay on PCTK2, 0%; with PCTK3 it was 18%; in the assay on PDGFRA it was 0%; with PDGFRB, 0%; in the assay with PDPK1, 15%. In addition, the “%Inh” value in the assay on PFTAIRE2 worked out at 10%; in the assay on PFTK1 it was 9%; in the assay with PHKG1, 17%; in the assay on PHKG2 it was 0%; with PIK3C2B it was 0%; in the assay on PIK3C2G, 6%. Besides, the “%Inh” value with PIK3CA turned out to be 0%; in the assay with PIK3CB, 2%.

As to `Nc1nc(-c2ccc3c(N)n[nH]c3c2)cc(N2CCCCC2)n1` [GSK2228768], the “%Inh” value with PAK1 is 2%; in the assay on PAK2, 20%; with PAK3, 6%; in the assay with PAK4 it was 0%; in the assay on PAK6 it was 0%; in the assay on PAK7, 0%. Moreover, the “%Inh” value in the assay on PCTK1 was 5%; in the assay on PCTK2 it was 0%; in the assay on PCTK3 it was 9%; in the assay with PDGFRA, 0%; in the assay on PDGFRB, 8%; in the assay with PDPK1 it was 94.6%. The “%Inh” value was determined as 1% in the assay on PFTAIRE2; 9% in the assay on PFTK1; 0% in the assay on PHKG1; 0% in the assay with PHKG2; 0% in the assay on PIK3C2B; 0% in the assay on PIK3C2G. Further, the “%Inh” value in the assay with PIK3CA and with PIK3CB was 0% throughout.

On to `OCCOCCn1ccc2ncnc(Nc3ccc(Oc4cccc(Cl)c4)c(Cl)c3)c21`, for which the “%Inh” value with PAK1 is 0%; in the assay with PAK2, 0%; in the assay on PAK3, 18%; in the assay on PAK4, 0%; with PAK6, 0%; with PAK7, 0%. For the same compound, the “%Inh” value in the assay with PCTK1 was 0%; in the assay on PCTK2 it was 0%; in the assay with PCTK3 it was 6%; in the assay on PDGFRA, 0%; with PDGFRB, 0%; in the assay on PDPK1, 13%. Further, the “%Inh” value in the assay with PFTAIRE2 worked out at 0%; in the assay on PFTK1 it was 10%; with PHKG1, 0%; in the assay on PHKG2, 26%; in the assay on PIK3C2B it was 0%; in the assay with PIK3C2G it was 0%. Also, the “%Inh” value in the assay on PIK3CA and in the assay on PIK3CB was 0% each time.

Take `CCc1nc(-c2cccc(N(C)S(=O)(=O)c3ccccc3)c2)c(-c2ccnc(Nc3ccc(N4CCN(C(C)=O)CC4)nc3)n2)s1` [GSK1645895]: the “%Inh” value in the assay with PAK1 was 6%; in the assay on PAK2, 0%; with PAK3, 0%; with PAK4 it was 0%; in the assay on PAK6 it was 5%; with PAK7, 5%. The “%Inh” value in the assay on PCTK1 came to 8%; in the assay on PCTK2, 24%; with PCTK3, 4%; in the assay on PDGFRA it was 14%; in the assay on PDGFRB, 32%; with PDPK1 it was 0%. The “%Inh” value is 25% in the assay on PFTAIRE2; 20% with PFTK1; 0% in the assay on PHKG1; 0% with PHKG2; 0% in the assay on PIK3C2B; 0% in the assay with PIK3C2G. Besides, the “%Inh” value in the assay with PIK3CA and in the assay on PIK3CB was 0% each time.

Regarding `O=c1cc(N2CCOCC2)nc2n(Cc3cccc(Cl)c3)ccn12` [GSK2296823], the “%Inh” value with PAK1 was 6%; in the assay with PAK2, 10%; with PAK3, 0%; in the assay on PAK4 it was 0%; with PAK6, 0%; with PAK7, 53%. In addition, the “%Inh” value turned out to be 5% in the assay on PCTK1; 0% with PCTK2; 17% with PCTK3; 0% in the assay with PDGFRA; 15% in the assay on PDGFRB; 0% in the assay with PDPK1. In addition, the “%Inh” value in the assay with PFTAIRE2 is 14%; with PFTK1, 18%; in the assay on PHKG1, 0%; in the assay with PHKG2, 0%; with PIK3C2B it was 6%; in the assay with PIK3C2G, 0%. The “%Inh” value in the assay with PIK3CA was determined as 0%; with PIK3CB, 98.5%.

Take `Fc1ccc(-c2ncn(CCCNCc3ccccc3)c2-c2ccncc2)cc1`: the “%Inh” value with PAK1 came to 30%; with PAK2 it was 25%; in the assay on PAK3 it was 0%; with PAK4 it was 11%; in the assay on PAK6, 11%; with PAK7 it was 14%. The “%Inh” value in the assay with PCTK1 stood at 7%; with PCTK2, 0%; with PCTK3, 8%; in the assay with PDGFRA it was 0%; with PDGFRB it was 24%; in the assay on PDPK1 it was 6%. Moreover, the “%Inh” value with PFTAIRE2 amounted to 0%; in the assay with PFTK1 it was 0%; in the assay on PHKG1 it was 0%; with PHKG2, 16%; in the assay with PIK3C2B it was 1%; in the assay with PIK3C2G, 31%. The “%Inh” value was 3% in the assay with PIK3CA and 0% in the assay on PIK3CB.

With `NC(=O)c1sc(-n2cnc3ccccc32)cc1OCc1ccccc1F` [GSK1024306], the “%Inh” value in the assay on PAK1 is given as 14%; with PAK2, 16%; with PAK3, 0%; with PAK4, 0%; in the assay with PAK6, 0%; with PAK7, 4%. Besides, the “%Inh” value in the assay with PCTK1 is recorded as 0%; in the assay on PCTK2, 0%; in the assay with PCTK3, 1%; with PDGFRA, 0%; in the assay with PDGFRB, 2%; with PDPK1 it was 19%. Further, the “%Inh” value is listed as 7% with PFTAIRE2; 6% in the assay with PFTK1; 0% in the assay with PHKG1; 0% in the assay on PHKG2; 0% in the assay with PIK3C2B; 0% with PIK3C2G. Further, the “%Inh” value in the assay with PIK3CA and in the assay with PIK3CB was 0% throughout.

With `Clc1cccc(-c2nc(Nc3ccncc3)c3ccccc3n2)c1` [GW873004], the “%Inh” value in the assay with PAK1 amounted to 0%; in the assay with PAK2 it was 0%; in the assay with PAK3 it was 37%; with PAK4, 16%; in the assay with PAK6, 0%; with PAK7, 0%. Further, the “%Inh” value in the assay with PCTK1 is reported as 0%; with PCTK2, 0%; with PCTK3, 0%; in the assay on PDGFRA, 0%; in the assay with PDGFRB, 12%; with PDPK1 it was 4%. For the same compound, the “%Inh” value with PFTAIRE2, in the assay on PFTK1, in the assay with PHKG1, in the assay on PHKG2, in the assay with PIK3C2B and in the assay with PIK3C2G was 0% each time. Besides, the “%Inh” value with PIK3CA and in the assay with PIK3CB was 0% each time.
